The values below come from PubChem BioAssay (Tox21).

The nature of assay [1]: qHTS assay to identify small molecule antagonists of the thyroid receptor (TR) signaling pathway (AID 743065). Further: series mostly up to about 70 µM; nearly all actives have a fitted effect of over 55% in size. A digest of the protocol:
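Antagonism measured as loss of luciferase signal in GH3 cells stably carrying a TRE-luciferase reporter, co-treated with compound and T3 (1 nM final) for 23.5 h at 37 C. Viability was read in the same well by CellTiter-Fluor.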

Assay [2] relates to thyroid hormone receptor (rat, GH3 cells). The assay is described as follows: qHTS assay to identify small molecule agonists of the thyroid receptor (TR) signaling pathway (AID 743066; calls by dose curve). (qHTS replaces the single test concentration by a dilution series.)
In assay [3] the target is Estrogen receptor (Homo sapiens) (UniProt P03372). Nature of the assay: qHTS assay to identify small molecule antagonists of the estrogen receptor alpha (ER-alpha) signaling pathway (AID 743069; active means well fitted curve in the direction sought with a large enough effect in the signal ratio in the repeat runs, not every such curve was filed as active; the % refers to the signal ratio). The method, boiled down:
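Antagonist mode: compounds in DMSO were co-added with 17beta-estradiol to ER-alpha-bla HEK293 cells (2% charcoal-stripped serum) and left 18 h at 37C. Reporter inhibition was measured as FRET fluorescence after 2 h LiveBLAzer substrate at room temperature.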

The nature of assay [4]: qHTS assay to identify small molecule antagonists of the estrogen receptor alpha (ER-alpha) signaling pathway - cell viability counter screen (AID 743074; calls by dose curve;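 further: HEK293 cells carrying ER-alpha-UAS-bla reporter stimulated with 17beta-estradiol; nearly all actives have a fitted effect of over 45% in size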).
Assay [5] addresses Estrogen receptor (Homo sapiens) (UniProt P03372). The assay is described as follows: qHTS assay to identify small molecule agonists of the estrogen receptor alpha (ER-alpha) signaling pathway (AID 743075; calls by dose curve;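 further: HEK293 GripTite cells with ER-alpha and UAS-driven beta-lactamase reporter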).
Assay [6] shares this target. Nature of the assay: qHTS assay to identify small molecule agonists of the estrogen receptor alpha (ER-alpha) signaling pathway using the BG1 cell line (AID 743079). Further: nearly all actives have a fitted effect of over 20% in size.
Assay [7] in a line: qHTS assay to identify small molecule antagonists of the estrogen receptor alpha (ER-alpha) signaling pathway using the BG1 cell line (AID 743080; calls by dose curve;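 further: BG1 cells stimulated with 17beta-estradiol alongside compound; nearly all actives have a fitted effect of over 25% in size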; further: potency means the concentration at half of the fitted maximal effect). A digest of the protocol: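 Luminescence from a 4×ERE-luciferase reporter in BG1-Luc-4E2 cells served as read-out. Cells, pre-cultured 5 days in stripped-serum phenol-red-free medium, were exposed to compound with 17beta-estradiol co-stimulation for 21.5 h at 37 C.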

Assay [8] in a line: qHTS assay to identify small molecule antagonists of the estrogen receptor alpha (ER-alpha) signaling pathway using the BG1 cell line - cell viability counter screen (AID 743081).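 Further: compound given together with 17beta-estradiol as the ER stimulus; series mostly up to about 70 µM; nearly all actives have a fitted effect of over 45% in size.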
Another assay has as its target Aromatase (Homo sapiens) (UniProt P11511). The assay is described as follows: qHTS assay to identify aromatase inhibitors (AID 743083). Further: series mostly up to about 70 µM; nearly all actives have a fitted effect of over 55% in size.
A short description of assay [9]: qHTS assay to identify aromatase inhibitors - cell viability counter screen (AID 743084).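 Further: cells stimulated with testosterone during compound exposure; nearly all actives have a fitted effect of over 55% in size.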

Structures are written as SMILES. Inconclusive results are not listed. Calls of active or inactive are those of the source. Unless noted, the call rests on the fitted dose curve; in most records, active means well fitted curve in the direction sought with a large enough effect in the repeat runs; inconclusive means weak or mixed curves; inactive means no such curve, though single readings can be large; an effect the other way counts as inactive or inconclusive.

Aromatase (Homo sapiens), sequence (P11511 whole entry, looked up): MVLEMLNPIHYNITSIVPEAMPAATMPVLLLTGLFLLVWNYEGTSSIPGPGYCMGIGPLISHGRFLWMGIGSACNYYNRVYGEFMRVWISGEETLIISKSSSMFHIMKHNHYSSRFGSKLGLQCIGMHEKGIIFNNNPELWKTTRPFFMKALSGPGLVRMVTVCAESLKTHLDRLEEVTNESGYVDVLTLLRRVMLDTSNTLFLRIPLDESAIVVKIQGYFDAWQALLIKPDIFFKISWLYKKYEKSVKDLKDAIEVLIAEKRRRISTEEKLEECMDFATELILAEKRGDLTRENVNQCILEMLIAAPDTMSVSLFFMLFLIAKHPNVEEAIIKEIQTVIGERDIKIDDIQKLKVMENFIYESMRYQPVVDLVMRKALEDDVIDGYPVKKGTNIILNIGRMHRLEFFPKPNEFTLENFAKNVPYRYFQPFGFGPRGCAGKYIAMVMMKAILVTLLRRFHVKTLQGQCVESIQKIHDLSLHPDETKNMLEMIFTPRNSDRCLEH
Estrogen receptor (Homo sapiens), sequence (P03372 whole entry, looked up): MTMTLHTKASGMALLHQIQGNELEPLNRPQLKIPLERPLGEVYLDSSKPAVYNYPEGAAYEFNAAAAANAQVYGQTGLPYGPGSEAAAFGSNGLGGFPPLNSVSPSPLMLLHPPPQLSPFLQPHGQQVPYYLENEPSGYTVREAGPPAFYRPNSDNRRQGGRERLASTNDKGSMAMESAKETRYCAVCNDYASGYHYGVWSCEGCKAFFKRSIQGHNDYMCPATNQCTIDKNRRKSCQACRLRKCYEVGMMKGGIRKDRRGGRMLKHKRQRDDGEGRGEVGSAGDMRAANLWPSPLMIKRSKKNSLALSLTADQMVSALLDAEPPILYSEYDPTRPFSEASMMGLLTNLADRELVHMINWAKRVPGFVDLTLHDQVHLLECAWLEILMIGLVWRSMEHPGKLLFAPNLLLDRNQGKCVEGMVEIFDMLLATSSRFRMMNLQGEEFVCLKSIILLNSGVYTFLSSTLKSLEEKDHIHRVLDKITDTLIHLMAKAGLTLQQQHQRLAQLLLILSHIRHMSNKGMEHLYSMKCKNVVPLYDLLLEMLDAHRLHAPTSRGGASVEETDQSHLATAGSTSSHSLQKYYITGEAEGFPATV

For `O=P(O)(O)C(O)(Cc1cccnc1)P(=O)(O)O`, the Potency entry in assay [1], in assay [2], in [4], in assay [5], in assay [6] and in [7] was “inactive” each time. Moreover, the Potency entry with Aromatase (Homo sapiens) is “inactive”. Moreover, the molecule was called inactive in assay [3], in assay [8] and in [9].

Consider `C[n+]1ccccc1/C=N/O`, for which the Potency result in assay [1], in assay [2], in [4], in [5], in assay [6] and in [7] was “inactive” throughout. Moreover, the Potency result with Aromatase (Homo sapiens) is “inactive”. Further, the molecule was called inactive in assay [3], in assay [8] and in [9].

On to `O=S(=O)(O)c1ccc(Cl)cc1`, for which the Potency result in assay [1], in assay [2], in assay [4], in assay [5], in assay [6] and in [7] was “inactive” each time. Moreover, in the assay with Aromatase (Homo sapiens), the Potency result is “inactive”. In addition, the outcome in [3], in assay [8] and in assay [9] was inactive.

As to `CNC(C)=O`, the Potency result in assay [1], in assay [2], in assay [4], in assay [5], in assay [6] and in assay [7] was “inactive” each time. In the assay with Aromatase (Homo sapiens), the Potency entry is “inactive”. Further, the call in [3], in assay [8] and in assay [9] was inactive.

Regarding `OCCC(F)(F)C(F)(F)C(F)(F)C(F)(F)C(F)(F)C(F)(F)F`, the Potency result in [1], in [2], in assay [4], in assay [5], in assay [6] and in assay [7] was “inactive” in each case. In addition, the Potency entry with Aromatase (Homo sapiens) is “inactive”. The molecule was classed as inactive in assay [3], in [8] and in [9].

Regarding `COC(=O)/C=C(\C)CCC=C(C)C`, the Potency result in assay [1], in assay [2], in assay [4], in assay [5], in assay [6] and in [7] was “inactive” in each case. Moreover, the Potency result in the assay with Aromatase (Homo sapiens) is “inactive”. The call in assay [3] and in [8] was inactive.

Consider `CC(C)(C)OC(=O)c1ccccc1C(=O)O`, for which the Potency entry in assay [1], in assay [2], in assay [4], in [5], in assay [6] and in [7] was “inactive” throughout. The Potency entry with Aromatase (Homo sapiens) is “inactive”. For the same molecule, the molecule was called inactive in assay [3], in assay [8] and in assay [9].

Regarding `CCCCOCCCC`, the Potency entry in assay [1], in [2], in assay [4], in assay [5], in assay [6] and in [7] was “inactive” in each case. Further, the Potency result with Aromatase (Homo sapiens) is “inactive”. Further, the call in [3], in assay [8] and in [9] was inactive.

On to `CCC(=O)OCCOc1ccccc1`, for which the Potency result in assay [1], in [2], in assay [4], in [5], in assay [6] and in assay [7] was “inactive” in each case. In addition, the Potency result with Aromatase (Homo sapiens) is “inactive”. Besides, the call in [3], in assay [8] and in assay [9] was inactive.

In the case of `c1coc(Cn2cccc2)c1`, the Potency result in assay [1], in [2], in assay [4], in assay [5], in assay [6] and in assay [7] was “inactive” throughout. Moreover, the Potency result with Aromatase (Homo sapiens) was “inactive”. Also, the molecule was classed as inactive in assay [3], in assay [8] and in [9].

Consider `Nc1ccc(C(=O)NCC(=O)O)cc1`, for which the Potency result in [1], in [2], in assay [4], in assay [5], in [6] and in assay [7] was “inactive” in each case. Moreover, in the assay with Aromatase (Homo sapiens), the Potency result was “inactive”. Also, the molecule was classed as inactive in assay [3], in [8] and in assay [9].

`O=S(=O)(O)CC(O)CCl` (centres undefined): the Potency entry in [1], in assay [2], in assay [4], in assay [5], in [6] and in [7] was “inactive” each time. The Potency result with Aromatase (Homo sapiens) is “inactive”. Also, the call in [3], in assay [8] and in [9] was inactive.

As for `C[C@@H](CN1CC(=O)NC(=O)C1)N1CC(=O)NC(=O)C1`, the Potency result in assay [1], in assay [2], in [4], in assay [5], in [6] and in assay [7] was “inactive” each time. Moreover, the Potency result with Aromatase (Homo sapiens) is “inactive”. In addition, the molecule was called inactive in [3], in assay [8] and in [9].

For the molecule `CC(CC(=O)Cl)CC(C)(C)C` (centres undefined), the Potency entry in [1], in [2], in [4], in [5], in [6] and in [7] was “inactive” each time. Besides, the Potency result with Aromatase (Homo sapiens) was “inactive”. Further, the molecule was called inactive in assay [3], in assay [8] and in assay [9].

With `Cc1ccc(NC(N)=O)cc1`, the Potency result in assay [1], in assay [2], in [4], in assay [5], in [6] and in assay [7] was “inactive” throughout. Further, in the assay with Aromatase (Homo sapiens), the Potency result is “inactive”. The result in assay [3], in [8] and in assay [9] was inactive.

Consider `CCOC(=O)CC(C(C)=O)C(C)=O`, for which the Potency entry in assay [1], in [2], in assay [4], in [5], in assay [6] and in assay [7] was “inactive” each time. Moreover, the Potency entry in the assay with Aromatase (Homo sapiens) was “inactive”. The molecule was called inactive in assay [3], in assay [8] and in [9].

As for `CN(C)CCC[C@@]1(c2ccc(F)cc2)OCc2cc(C#N)ccc21`, the Potency result in assay [1], in [2], in assay [4], in assay [5], in [6] and in assay [7] was “inactive” each time. Also, the Potency entry in the assay with Aromatase (Homo sapiens) was “inactive”. Further, the molecule was called inactive in assay [3], in [8] and in assay [9].

On to `CC(C)(C)C(=O)CCc1ccc(Cl)cc1`, for which the Potency entry in assay [1], in [2], in assay [4], in assay [5], in assay [6] and in [7] was “inactive” in each case. Also, the Potency entry in the assay with Aromatase (Homo sapiens) is “inactive”. The outcome in assay [3], in [8] and in [9] was inactive.

Take `CC(O)CCCCn1c(=O)c2c(ncn2C)n(C)c1=O` (centres undefined): the Potency result in assay [1], in [2], in assay [4], in assay [5], in assay [6] and in assay [7] was “inactive” throughout. Besides, in the assay with Aromatase (Homo sapiens), the Potency entry is “inactive”. For the same molecule, the molecule was classed as inactive in assay [3], in [8] and in assay [9].

For the molecule `CCCCN=C(N)N=C(N)N`, the Potency result (in assay [1]; in [2]; in assay [4]; in assay [5]; in assay [6]; with Aromatase (Homo sapiens)) was “inactive” throughout. The molecule was classed as inactive in assay [3], in [8] and in assay [9]. Further, in assay [7], the Potency is 16.8 µM (active).

As to `CN1CCN(C(=O)C2CCCCC2)CC1`, the Potency entry in assay [1], in [2], in assay [4], in [5], in assay [6] and in assay [7] was “inactive” throughout. The Potency result with Aromatase (Homo sapiens) is “inactive”. For the same molecule, the result in assay [3], in assay [8] and in assay [9] was inactive.

Consider `Cc1ccc(Br)cc1`, for which the Potency entry in [1], in [2], in assay [4], in [5], in [6] and in assay [7] was “inactive” throughout. Further, the Potency result with Aromatase (Homo sapiens) was “inactive”. Moreover, the result in [3], in assay [8] and in assay [9] was inactive.

In the case of `C=CCOC(=O)CCCCCCCC`, the Potency result in assay [1], in assay [2], in assay [4], in assay [5], in assay [6] and in assay [7] was “inactive” throughout. In addition, the Potency result with Aromatase (Homo sapiens) is “inactive”. In addition, the result in assay [3], in assay [8] and in assay [9] was inactive.

As for `CCCCCCCCCCCCCC(=O)OCC`, the Potency entry in [1], in [2], in assay [4], in [5], in assay [6] and in [7] was “inactive” throughout. For the same molecule, the Potency result with Aromatase (Homo sapiens) was “inactive”. For the same molecule, the molecule was called inactive in [3], in assay [8] and in assay [9].

As for `C=CCCCCCCCCCCCCCC`, the Potency result in assay [1], in [2], in assay [4], in assay [5], in assay [6] and in [7] was “inactive” in each case. For the same molecule, the Potency result with Aromatase (Homo sapiens) was “inactive”. In addition, the result in [3], in assay [8] and in [9] was inactive.
